Bioassay records from PubChem.
bovine MsrA act: activates bovine MsrA enzyme | 360,000 tested, 0.3% active | AID 602163 | activation, % at 10.6 µM | purified bovine MsrA, absorbance read-out; in the data active means activation above about 7.5%;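 further: 0% = vehicle and 100% = reference activator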
MsrA inhibitor: inhibits bovine methionine sulfoxide reductase A | purified bovine MsrA, absorbance read-out | inhibition, % at 15.5 µM | 360,000 tested, 0.75% active | AID 651718; in the data active means inhibition above about 4.5%;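 further: 0% = vehicle wells with enzyme and 100% = reference inhibitor wells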
NadD inh: blocks S. aureus nicotinate mononucleotide adenylyltransferase. inhibition, % at 20 µM. purified NadD enzyme, colorimetric absorbance read-out. AID 602399. 360,000 tested, 0.78% active; in the data active means inhibition above about 26%
rCAG RNA binder: molecules binding r(CAG) RNA repeats. r(CAG) RNA repeat, TO-PRO-1 dye displacement fluorescence. inhibition, % at 3 µM. 370,000 tested, 1.3% active;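 active means inhibition above the plate cutoff, the mean of all test compounds on that plate plus 3 SD, cut at about 35% in these data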;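 further: 0% = DMSO alone and 100% = 100 µM mitoxantrone as full dye displacement; higher means more dye released from RNA so lower well fluorescence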
NadD conf: confirmation of Staphylococcus aureus NadD inhibitors | 2,000 tested, 13% active | purified S. aureus NadD, colorimetric enzyme assay | shares compounds with NadD inh | inhibition, % at 20 µM | AID 624309; in the data active means inhibition mostly above about 42%, no sharp cut-off; inactive means mostly below about 42%
Numbers without * were called inactive; . = no result shown. A selection: hits, their analogues and other compounds. The true share with any hit is near 2.7%.

SMILES | bovine MsrA act | MsrA inhibitor | NadD inh | rCAG RNA binder | NadD conf
O=C(N=Nc1c(O)[nH]c2ccc([N+](=O)[O-])cc12)c1ccccc1Cl | -3 | 1 | -3 | 1 | .
COC(=O)[C@]12CCCCC=C1N(Cc1ccccc1)C(=O)[C@H](CC(=O)NCCCCc1ccccc1)C2 | 0 | -1 | -6 | 4 | .
O=C(NC(=S)Nc1ccc(N2CCCC2)cc1)c1ccccc1[N+](=O)[O-] | -6 | 1 | 33* | 9 | 6
O=C(NC(=S)Nc1ccccc1N1CCCC1)c1ccccc1[N+](=O)[O-] | -3 | 0 | 7 | 0 | .
COc1ccc(S(=O)(=O)N2CCC(C(=O)NCCN3CCOCC3)CC2)cc1OC | -2 | 2 | 33* | 0 | 3
CCOC(=O)c1nnsc1-c1ccc(-c2snnc2C(=O)OCC)cc1 | -1 | 0 | -3 | -4 | .
CN(C)S(=O)(=O)c1cc(NC(=O)CN2CCc3ccccc32)ccc1Cl | -1 | 1 | 39* | 22 | 40
Cc1cc(F)ccc1S(=O)(=O)Nc1ccccc1C(=O)Nc1ncn[nH]1 | 4 | 1 | 9 | 11 | .
O=C(/C=C/c1c(Cl)nc2ccccn12)Nc1ccc(F)cc1 | -4 | 3 | 0 | 0 | .
O=C(CSc1nc2ccccc2c(=O)[nH]1)Nc1ccc(C(=O)O)cc1 | -10 | 0 | -2 | 2 | .
CCN1CCN(Cc2ccc(NC(=O)c3ccc(C)c(NC(=O)c4c[nH]c5cc(C(F)(F)F)ccc5c4=O)c3)cc2C(F)(F)F)CC1 | -8 | 1 | 36* | 15 | -5
C/C(=N/Nc1nc(C)cc(C)n1)c1ccc(Br)cc1 | -2 | 2 | 4 | -7 | .
Cc1ccc(CNC(=O)c2ccc(N3CCC4(CC3)CC(c3cccc(Br)c3)=NO4)c(NC(=O)c3ccc(Cl)c([N+](=O)[O-])c3)c2)cc1 | 0 | 0 | 34* | 7 | -3
O=C(c1ccc2snnc2c1)N1CCCCC1 | -7 | 1 | 52* | -4 | 1
Cc1cc(C)cc(-n2c3nc4ccccc4nc3c3c(=O)n(Cc4ccco4)cnc32)c1 | -6 | 2 | 33* | 24 | 9
Cc1ccc(F)c(S(=O)(=O)NC(=O)C2(C)CCN2C(=O)Cc2ccc(C(C)(C)C)cc2)c1 (centres undefined) | -2 | -1 | 4 | 32 | .
CC1=C(C(=O)OCc2ccccc2)C(c2cccc([N+](=O)[O-])c2)NC(=O)N1C (centres undefined) | -1 | 0 | 1 | -2 | .
Cc1n[nH]c(=O)nc1N/N=C/c1ccco1 | -6 | 4 | -1 | 1 | .
CCOC(=O)N1CCC(NCc2c(C(=O)N(C)Cc3ccccc3)nc3ccccn23)CC1 | -12 | 0 | -1 | -2 | .
O=S(=O)(c1ccc(Cl)cc1)N1CCN(c2nc(-c3cccs3)nc3ccccc23)CC1 | -3 | 0 | 30* | 2 | 28
Cc1ccc(C(=O)N/N=C\c2cc3c(cc2Br)OCO3)cn1 | -1 | 0 | -8 | 2 | .
O=S(=O)(c1ccc(NC(=S)N/N=C/c2c3ccccc3cc3ccccc23)cc1)N1CCOCC1 | -4 | 4 | 34* | 21 | 28
CCC(=O)N1CCc2cc(S(=O)(=O)NCCc3ccc(S(N)(=O)=O)cc3)ccc21 | -3 | -1 | 1 | 2 | .
NC1=NC(=O)/C(=C\C=C\c2ccccc2)S1 | 4 | 3 | -2 | 4 | .
COC(=O)C[C@H]1CC[C@@H]2[C@@H](COc3ccc(NC(=O)c4ccno4)cc3C(=O)N2C)O1 | . | . | . | 6 | .
SMILES | bovine MsrA act | MsrA inhibitor | NadD inh | rCAG RNA binder | NadD conf
Cc1cc(C)c2nc(NC(=O)c3cccc(S(=O)(=O)N4CCc5ccccc54)c3)sc2c1 | -3 | -1 | 44* | 5 | 0
O=C1C(Cc2ccccc2)Nc2ncnc(N3CCN(c4ccccc4)CC3)c2N1Cc1ccc(Br)cc1 (centres undefined) | -10 | 0 | 42* | 32 | 11
O=C(CCCN1C(=O)/C(=C\c2ccco2)SC1=S)Nc1ccc2ccccc2c1 | -6 | 1 | 19 | 31 | .
Cc1ccc(/C=c2\sc3nc(-c4ccccc4Br)nn3c2=O)o1 | 0 | 2 | 26* | 27 | 10
CC1(C(=O)Nc2ccc3c(c2)OCCO3)CCC(=O)N1CCOc1ccccc1 (centres undefined) | 0 | 0 | -5 | -2 | .
N#CCC(=O)N/N=C/c1ccc(N2N=C(c3ccccc3)CC2c2ccccc2)cc1 (centres undefined) | -4 | 4 | 49* | 18 | 26
NC(=O)[C@H]1CC2(CC(c3cccc(NC(=O)COc4ccc(Cl)cc4)c3)=NO2)CN1C(=O)C(c1ccccc1)c1ccccc1 (some centres undefined) | -2 | 0 | 33* | 13 | 33
N/C(=N\c1nc(CSc2nnnn2-c2ccccc2)cc(=O)[nH]1)Nc1ccccc1 | . | -1 | . | 1 | .
Cc1cccn2c(=O)c3cc(S(=O)(=O)c4ccc(Br)cc4)c(=N)n(C4CCCCC4)c3nc12 | -2 | 0 | 27* | 2 | 22
CCCCn1c(N)c(N(CCC(C)C)C(=O)CSc2nncn2-c2ccccc2)c(=O)[nH]c1=O | -2 | 0 | 7 | 0 | .
Cc1ccc(S(=O)(=O)NCCS(=O)(=O)N2CCN(c3ccc(F)cc3)CC2)cc1 | -9 | -1 | -4 | 0 | .
COc1ccc(S(=O)(=O)Nc2cccc(-c3ccc(N4CCCCCC4)nn3)c2)c(OC)c1 | -4 | 1 | 28* | 8 | 36
COC(=O)C1=C(C)N=C2SC(C)C(=O)N2C1/C=C/c1ccccc1OC (centres undefined) | -1 | 0 | 29* | 16 | 44
O=c1c(-c2cc3ccccc3[nH]2)nc2ccccc2n1C(CCc1ccccc1)c1nc2ccccc2[nH]1 (centres undefined) | . | 0 | . | 17 | .
Cc1cc(C)nc(NNC2=CC(=[N+]3CCCCC3)CC(C)(C)C2)n1 | -11 | 3 | 0 | -4 | .
CCOc1ccc(/C=C/C2=Cc3c(sc(NC(=O)CSc4n[nH]c(N)n4)c3C#N)C(C)(C)C2)cc1 | -4 | 1 | 58* | 43* | 26
CC(C)(/C=N/O)/[N+]([O-])=C/c1ccco1 | -5 | 0 | 2 | 1 | .
NC(=O)[C@@H]1CC2(CC(c3cccc(NC(=O)COc4ccc(Cl)cc4)c3)=NO2)CN1C(=O)COc1ccc(Cl)cc1 (some centres undefined) | -2 | 0 | 48* | 7 | 24
Cc1cccnc1NC(=O)Nc1cccc(F)c1 | -6 | 0 | 3 | 1 | .
Cc1onc(-c2ccccc2)c1C(=O)OCC(=O)c1ccc(F)cc1 | -2 | -1 | 0 | 5 | .
